Records with an inconclusive call do not appear. Values without a mark were called inactive. The call rests on the fitted dose curve; in most records, active means well fitted inhibition curve with a large enough effect; inconclusive means small, poorly fitted or top-dose-only effect; inactive means flat fitted curve, though single readings scatter.

This assay has as its target Aldehyde dehydrogenase, mitochondrial (Homo sapiens) (UniProt P05091). Put plainly: qHTS for Inhibitors of the Aldehyde Dehydrogenase Family (ALDH2) Primary screen (AID 2061308).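 Further: plate controls were vehicle for no effect and reference inhibitor for full effect; nearly all actives have a fitted effect of over 55% in size.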 The settings on record: ALDH2 enzyme inhibition qHTS, 1536-well; series mostly up to 56 µM; activity change, negative = inhibition: at the top concentration.
Regarding `COc1ccc(O)c(C2Nc3ccccc3C(=O)N2Cc2ccccc2)c1` (centres undefined), the “activity change, negative = inhibition” value was -23.4%.

For `CCN1CCN(c2ccc(Nc3ccc(-c4ccc(C(N)=O)cc4)n4ncnc34)cc2)CC1`, the “activity change, negative = inhibition” value was 9.77%. Consider `Cc1ccc(-c2cnc(N3CCC(C(N)=O)CC3)s2)cc1`, for which the “activity change, negative = inhibition” value is 2.39%.

As to `COc1cc(O)c2c(c1)C1OC1C[C@H](O)[C@H](O)C(=O)/C=C\C[C@H](C)OC2=O` (some centres undefined), the “activity change, negative = inhibition” value was -15.5%.

These data come from PubChem BioAssay (NCATS).
